Experimental data taken from PMC4336329 (PLoS ONE, 2015).
In all, about 310,000 compounds went through this assay and about 14,000 (4.5%) showed an effect of 50% or more. Effects have a minus sign here. Shown is part of a subset that was picked to be rich in strong results.

The compounds below were run against human ether-à-go-go-related gene (hERG) potassium channel (human, UniProt Q12809) (assay: primary screen, population patch clamp on CHO cells stably expressing hERG; higher = less effect of the substance).
human ether-à-go-go-related gene (hERG) potassium channel, sequence (Q12809 whole entry, looked up): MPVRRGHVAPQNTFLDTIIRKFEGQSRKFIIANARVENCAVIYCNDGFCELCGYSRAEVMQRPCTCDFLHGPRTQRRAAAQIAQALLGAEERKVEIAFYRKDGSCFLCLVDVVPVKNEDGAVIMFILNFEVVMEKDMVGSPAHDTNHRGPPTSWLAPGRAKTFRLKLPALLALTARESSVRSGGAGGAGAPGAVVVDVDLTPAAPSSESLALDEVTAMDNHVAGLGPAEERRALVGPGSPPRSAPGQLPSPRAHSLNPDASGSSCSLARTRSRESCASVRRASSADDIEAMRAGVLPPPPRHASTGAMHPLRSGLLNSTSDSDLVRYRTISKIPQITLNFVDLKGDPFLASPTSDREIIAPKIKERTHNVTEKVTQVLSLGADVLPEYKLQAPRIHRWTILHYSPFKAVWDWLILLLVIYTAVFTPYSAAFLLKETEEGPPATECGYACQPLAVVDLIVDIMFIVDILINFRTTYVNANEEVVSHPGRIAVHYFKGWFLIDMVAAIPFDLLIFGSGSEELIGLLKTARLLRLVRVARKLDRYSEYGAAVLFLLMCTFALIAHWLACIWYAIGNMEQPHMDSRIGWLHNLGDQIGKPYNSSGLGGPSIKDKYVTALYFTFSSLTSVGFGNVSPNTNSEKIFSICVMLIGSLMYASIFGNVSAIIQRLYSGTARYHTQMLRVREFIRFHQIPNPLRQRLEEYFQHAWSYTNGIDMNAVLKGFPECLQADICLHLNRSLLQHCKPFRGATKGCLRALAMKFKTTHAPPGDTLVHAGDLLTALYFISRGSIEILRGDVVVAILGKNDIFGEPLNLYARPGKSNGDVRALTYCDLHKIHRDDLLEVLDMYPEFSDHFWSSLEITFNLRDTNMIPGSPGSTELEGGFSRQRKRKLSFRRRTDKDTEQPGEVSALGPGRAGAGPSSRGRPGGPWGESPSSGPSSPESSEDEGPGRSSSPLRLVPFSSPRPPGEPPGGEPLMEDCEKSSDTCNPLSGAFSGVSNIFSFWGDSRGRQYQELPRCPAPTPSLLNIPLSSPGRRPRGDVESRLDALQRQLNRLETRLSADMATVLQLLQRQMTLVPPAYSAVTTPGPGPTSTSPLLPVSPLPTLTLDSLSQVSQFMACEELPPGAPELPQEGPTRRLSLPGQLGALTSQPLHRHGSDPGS
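Also: peak tail current of the secondary pulse compared with the same well before compound.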

SMILES | hERG current change (%, negative = inhibition) at 10uM
CCO[C@H]1OC(C(=O)NCc2ccccc2)=C[C@@H](C2CCCCC2)[C@@H]1CCCO | -19.8%
O=c1c2ccccc2nc2n1CCN2Cc1ccc(Cl)cc1 | -51.9%
COCCCNC(=O)c1cc(C(=O)c2ccccc2Br)c[nH]1 | 15.1%
O=C(c1ccc([N+](=O)[O-])cc1)N1CCN(C2=NS(=O)(=O)c3ccccc32)CC1 | -46.2%
Cc1ccc(-n2c3c(c(O)c(-c4ccccc4)c2=O)C(=O)CC(C)(C)C3)cc1 | -55.2%
COc1ccc2c(c1O)-c1c(OC)c(OC)cc3c1[C@H](C2)N(C)CC3 | -36.5%
O=S(=O)(Cc1ccccc1)NCC1CCCN(Cc2cccc3nonc23)C1 (centres unmarked) | -12.2%
O=S(=O)(Nc1ncccn1)c1ccc(NC(=S)N2CCN(Cc3ccc(F)cc3Cl)CC2)cc1 | 22%
CCOc1ccc(N(CC(=O)NC2CCCCC2)C(=O)CCCC(=O)Nc2ccccn2)cc1 | -0.443%
COc1ccc(C(=O)Nc2ccccc2C)cc1S(=O)(=O)N1CCOCC1 | 2.73%
O=C(Nc1c(C(=O)N2CCOCC2)cnn1-c1ccccc1)c1ccc([N+](=O)[O-])cc1 | -16%
CCCCn1c(=N)c(S(=O)(=O)c2ccc(Br)cc2)cc2c(=O)n3cccc(C)c3nc21 | 13%
CSc1cccc(CN2CCCC(CNC(=O)c3ccco3)C2)c1 (centres unmarked) | -91.9%
CCCCCCn1c(CN2CCCC(C)C2)nc2c1c(=O)n(C)c(=O)n2C (centres unmarked) | -58.1%
Cc1cccc(OCC(=O)Nc2ccc3c(c2)nc(CCN2CCC(C)CC2)n3C)c1 | -68.7%
CCC1Sc2ccc(S(=O)(=O)CCC(=O)Nc3cc(C)ccn3)cc2NC1=O (centres unmarked) | 11.9%
Cc1cc(C)nc(-n2nc(C)cc2NC(=O)CN2CCCC(C)C2)n1 (centres unmarked) | -56%
COc1cccc(-n2c(-c3ccco3)nc3nc4ccccc4nc32)c1 | 18.4%
O=C1[C@H]2[C@H](C=CC[C@H]2C(=O)N2CCOCC2)CCN1Cc1ccc(Cl)c(Cl)c1 | -3.89%
CCCCn1c(CNC(C)=O)nc2ccccc21 | 3.5%

SMILES | hERG current change (%, negative = inhibition) at 10uM
COc1ccc(-c2nnc(-c3cc4c(ccc5ccccc54)oc3=O)o2)cc1 | -8.75%
COc1ccc(OCC(=O)N2CCN(C(=O)c3cccs3)CC2)cc1 | -43.3%
CCCCn1c(SCC(=O)Nc2cccc(OC)c2)nc2ccc(N3CCOCC3)cc2c1=O | -9.77%
CN(C)c1ccc(NC(=O)Nc2csc3ccccc23)cc1 | 18.4%
O=C(NCc1ccccc1)c1cccc(S(=O)(=O)N2CCOCC2)c1 | 0.662%
CCc1ccc(/C=C2\Oc3cc(OS(C)(=O)=O)ccc3C2=O)cc1 | 11.8%
CCOC(=O)c1c(CN2CCCCC2)n(C)c2cc(Br)c(OC)cc12 | -31.7%
O=C(CCn1nc(-c2ccccc2)ccc1=O)N1CCCC1 | -45%
CCCCN(Cc1ccccc1)C1CCN(CCc2ccccc2)CC1 | -72.2%
COC(=O)c1cc(C(=O)N2CCN(c3ccccc3OC)CC2)cc([N+](=O)[O-])c1 | -34.7%
O=C(NCc1ccc2c(c1)OCO2)Nc1ccc([N+](=O)[O-])cc1 | 21.1%
Cc1cc(Nc2ccc(F)c(Cl)c2)n2nc(C)nc2n1 | -18%
CC(=O)c1cccc(N(C(=O)c2csnn2)C(C(=O)NC2CCCC2)c2ccccc2)c1 (centres unmarked) | -18.5%
O=C(NC1CCCCC1)c1ccc(S(=O)(=O)NCc2cccnc2)cc1 | 5.88%
Cc1ccc2[nH]c(=O)c3cc(C(=O)NCC4CCCO4)sc3c2c1 (centres unmarked) | -3.5%
CN(C/N=C(\N)N[N+](=O)[O-])S(=O)(=O)c1ccccc1 | 19.4%
CC1CCCCC1NC(=O)c1nnc(Cc2ccc(Cl)cc2)o1 (centres unmarked) | -9.72%
Cc1cc(NC(=O)CN2CCN(C/C=C/c3ccccc3)CC2)c([N+](=O)[O-])cc1C | -12%
CCN(CC)S(=O)(=O)c1ccc(C(=O)OCC(=O)N2CCN(C(=O)c3ccco3)CC2)cc1 | -37.2%
CN(CCCC(=O)Nc1ccc(OC(F)F)cc1)S(=O)(=O)c1ccc(F)cc1 | -71.3%

SMILES | hERG current change (%, negative = inhibition) at 10uM
COc1ccccc1NC(=O)CN1CCN(c2ccccc2F)CC1 | -18.4%
Br.O=C(CN1CCCCC1)c1ccc(OC(F)F)cc1 | -69.6%
COc1ccc(C(=O)NCC(=O)OCC(=O)Nc2cc([N+](=O)[O-])ccc2F)cc1 | -23.4%
Fc1ccc(C(c2nnnn2Cc2cccs2)N2CCN(c3ccccc3)CC2)cc1 (centres unmarked) | -21.3%
Cc1ccc(-c2nc(NC(=O)CSc3nnc4scc(-c5ccccc5)n34)ns2)cc1 | -1.19%
COc1cc(OC)cc(-n2nnnc2SCC(=O)Nc2nc3c(s2)CCCC3)c1 | 7.1%
O=C(Nc1ccc(CN2CCCCC2)cc1)c1cccc(Br)c1 | -86.7%
COc1ccc(CCNC(=S)Nc2cccc3ccccc23)cc1 | -4.42%
O=C(c1ccco1)N(Cc1ccc(Cl)cc1)C1CCS(=O)(=O)C1 (centres unmarked) | -11.6%
O=C(CCN1C(=O)[C@@H]2Cc3ccccc3CN2C1=O)Nc1cccc(F)c1 | -13.8%
COc1cccc(NC(=O)c2ccccc2N2C(=O)C3C4C=CC(C4)C3C2=O)c1 (centres unmarked) | -1.23%
O=C(CCCC(=O)N(CC(=O)NC1CCCCC1)c1cccc(F)c1)Nc1ccccn1 | -55.3%
O=C(N/N=C/c1cccc([N+](=O)[O-])c1)C1CC(=O)N(c2ccc(F)cc2)C1 (centres unmarked) | -65.8%
O=C(CSCc1ccc([N+](=O)[O-])cc1)NC1CC2CCC1C2 (centres unmarked) | -15.3%
O=C1NC(c2ccc3c(c2)OCO3)Nc2ccccc21 (centres unmarked) | 10.5%
CN(C)CCCNc1ncnc2c1cnn2-c1ccccc1 | -22.8%
COC(=O)C1=C(C)N(Cc2ccc(OC)c(OC)c2)C(=O)C1 | 10.7%
O=C(c1ccc(CN2CCOCC2)cc1)N1CCN(c2ccccc2)CC1 | 3.02%
O=C(COc1ccccc1)N1CCc2ccccc2C1 | 10%
